Reference: PubChem BioAssay AID1159580 (chemical genetic matrix, 2015)
Out of some 5,500 compounds screened, about 2,000 (36%) were called active. Roughly 18% stayed inconclusive and do not appear here. Cut-off read from the data, not from the text of the source: active = normalized growth mostly below about 0.91 (no sharp cut-off); inconclusive = no clear call, values can overlap the other calls; inactive = mostly above about 0.92. The list shows a part of the results.

Assay: chemical genetic growth profiling, strain panel (AID 1159580);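 note: tested at 20 µM; growth read once vehicle control cultures reached saturation at 30 °C; 1 = growth at the plate median or of vehicle wells; lower values mean less growth of the strain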
Details: S. cerevisiae deletion strains, growth OD
[1] = locus YAR019C, strain CDC15, stronger effect = lower value
[2] = locus YBL105C, strain PKC1, stronger effect = lower value
[3] = locus YBR135W, strain CKS1, stronger effect = lower value
[4] = locus YBR136W, strain MEC1, stronger effect = lower value
[5] = locus YBR160W, strain CDC28, stronger effect = lower value
[6] = locus YDL017W, strain CDC7, stronger effect = lower value
[7] = locus YDL028C, strain MPS1, stronger effect = lower value
[8] = locus YDL101C, strain DUN1, stronger effect = lower value
[9] = locus YDL108W, strain KIN28, stronger effect = lower value
[10] = locus YDL132W, strain cdc53, stronger effect = lower value
[11] = locus YDL214C, strain PRR2, stronger effect = lower value
[12] = locus YDR052C, strain DBF4, stronger effect = lower value
[13] = locus YDR054C, strain cdc34, stronger effect = lower value
[14] = locus YDR226W, strain ADK1, stronger effect = lower value
[15] = locus YDR477W, strain SNF1, stronger effect = lower value
[16] = locus YER123W, strain YCK3, stronger effect = lower value
[17] = locus YER133W, strain GLC7, stronger effect = lower value
[18] = locus YFL009W, strain cdc4, stronger effect = lower value
[19] = locus YFL029C, strain CAK1, stronger effect = lower value
[20] = locus YFR003C, strain YPI1, stronger effect = lower value
[21] = locus YFR019W, strain FAB1, stronger effect = lower value
[22] = locus YFR028C, strain CDC14, stronger effect = lower value
[23] = locus YGR040W, strain KSS1, stronger effect = lower value
[24] = locus YGR052W, strain FMP48, stronger effect = lower value
[25] = locus YGR092W, strain DBF2, stronger effect = lower value
[26] = locus YHR030C, strain SLT2, stronger effect = lower value
[27] = locus YHR079C, strain IRE1, stronger effect = lower value
[28] = locus YHR082C, strain KSP1, stronger effect = lower value
[29] = locus YHR205W, strain SCH9, stronger effect = lower value
[30] = locus YIL147C, strain SLN1, stronger effect = lower value
[31] = locus YJL095W, strain BCK1, stronger effect = lower value
[32] = locus YJL128C, strain PBS2, stronger effect = lower value
[33] = locus YJL157C, strain FAR1, stronger effect = lower value
[34] = locus YJR016C, strain ILV3, stronger effect = lower value
[35] = locus YJR066W, strain TOR1 (second series), stronger effect = lower value
[36] = locus YJR066W, strain TOR1, stronger effect = lower value
[37] = locus YKL048C, strain ELM1, stronger effect = lower value
[38] = locus YKL067W, strain YNK1, stronger effect = lower value
[39] = locus YKL101W, strain HSL1, stronger effect = lower value
[40] = locus YKL193C, strain SDS22, stronger effect = lower value
[41] = locus YKL203C, strain TOR2, stronger effect = lower value
[42] = locus YLR113W, strain HOG1, stronger effect = lower value
[43] = locus YLR133W, strain CKI1, stronger effect = lower value
[44] = locus YLR403W, strain SFP1, stronger effect = lower value
[45] = locus YML070W, strain DAK1, stronger effect = lower value
[46] = locus YMR001C, strain CDC5, stronger effect = lower value
[47] = locus YMR205C, strain PFK2 (second series), stronger effect = lower value
[48] = locus YMR277W, strain FCP1, stronger effect = lower value
[49] = locus YNL006W, strain LST8, stronger effect = lower value
[50] = locus YNL020C, strain ARK1, stronger effect = lower value
[51] = locus YNL161W, strain CBK1, stronger effect = lower value
[52] = locus YNL183C, strain NPR1, stronger effect = lower value
[53] = locus YNL207W, strain RIO2, stronger effect = lower value
[54] = locus YNL222W, strain SSU72, stronger effect = lower value
[55] = locus YNL307C, strain MCK1 (second series), stronger effect = lower value
[56] = locus YOL078W, strain AVO1, stronger effect = lower value
[57] = locus YOL136C, strain PFK27, stronger effect = lower value
[58] = locus YOR061W, strain CKA2, stronger effect = lower value
[59] = locus YOR119C, strain RIO1, stronger effect = lower value
[60] = locus YOR231W, strain MKK1, stronger effect = lower value
[61] = locus YOR329C, strain SCD5, stronger effect = lower value
[62] = locus YPL031C, strain PHO85, stronger effect = lower value
[63] = locus YPL153C, strain RAD53, stronger effect = lower value
[64] = locus YPL204W, strain HRR25, stronger effect = lower value
[65] = locus YPL209C, strain IPL1, stronger effect = lower value
[66] = locus YPL256C, strain CLN2, stronger effect = lower value
[67] = locus YPR025C, strain CCL1, stronger effect = lower value
[68] = locus YPR106W, strain ISR1, stronger effect = lower value
[69] = locus YPR111W, strain DBF20, stronger effect = lower value
[70] = strain NNK1, stronger effect = lower value
[71] = strain TSCII, stronger effect = lower value

Measured: normalized growth

Cc1ccc2c(c1)CCCN2CC(=O)N(c1ccccc1)C1CCCCC1
active: [42] 0.836
inactive: [1] 0.989 | [2] 0.978 | [3] 0.986 | [4] 0.986 | [5] 0.978 | [6] 0.982 | [7] 0.994 | [8] 0.984 | [9] 0.986 | [10] 0.987 | [11] 0.943 | [12] 0.991 | [13] 0.975 | [14] 0.992 | [15] 0.951 | [16] 0.928 | [17] 0.951 | [18] 0.989 | [19] 0.986 | [20] 0.986 | [21] 0.961 | [22] 0.976 | [23] 0.923 | [24] 0.994 | [25] 0.948 | [26] 0.966 | [27] 0.965 | [28] 0.991 | [29] 0.991 | [30] 0.991 | [31] 0.965 | [32] 0.932 | [33] 0.944 | [34] 0.985 | [35] 0.928 | [36] 0.999 | [37] 0.945 | [38] 0.946 | [39] 0.912 | [40] 0.974 | [41] 0.999 | [43] 0.937 | [44] 0.935 | [45] 0.912 | [46] 0.991 | [47] 0.955 | [48] 0.99 | [49] 0.992 | [50] 0.943 | [51] 0.983 | [52] 0.941 | [53] 0.98 | [54] 0.983 | [55] 0.948 | [56] 0.99 | [57] 0.925 | [58] 0.956 | [59] 1 | [60] 0.907 | [61] 0.995 | [62] 0.95 | [63] 0.936 | [64] 0.957 | [65] 0.98 | [66] 0.884 | [67] 0.991 | [68] 0.97 | [69] 0.964 | [70] 0.973 | [71] 0.987

CCCc1cnc(N2CCN(CC(=O)N(c3ccccc3)C3CCCCC3)CC2)nc1
inactive: [1] 0.995 | [2] 0.985 | [3] 0.992 | [4] 0.985 | [5] 0.984 | [6] 0.991 | [7] 0.997 | [8] 0.986 | [9] 0.99 | [10] 0.992 | [11] 0.997 | [12] 0.989 | [13] 0.974 | [14] 0.985 | [15] 0.999 | [16] 0.997 | [17] 1 | [18] 0.989 | [19] 0.993 | [20] 0.988 | [21] 1 | [22] 0.999 | [23] 0.985 | [24] 1.09 | [25] 1 | [26] 1.05 | [27] 1.03 | [28] 1.09 | [29] 0.97 | [30] 0.99 | [31] 1.05 | [32] 0.985 | [33] 0.981 | [34] 1 | [35] 0.995 | [36] 1.07 | [37] 0.969 | [38] 1 | [39] 0.993 | [40] 0.99 | [41] 1.05 | [42] 0.949 | [43] 0.997 | [44] 0.977 | [45] 1.03 | [46] 0.991 | [47] 1.01 | [48] 0.994 | [49] 0.988 | [50] 0.997 | [51] 0.99 | [52] 1.04 | [53] 0.997 | [54] 0.995 | [55] 1 | [56] 0.994 | [57] 0.985 | [58] 1.01 | [59] 1.04 | [60] 0.992 | [61] 0.986 | [62] 1 | [63] 0.998 | [64] 0.981 | [65] 0.98 | [66] 0.968 | [67] 0.99 | [68] 0.979 | [69] 0.976 | [70] 0.99 | [71] 0.992

CN(C)C(=O)Oc1cc(OC(=O)N(C)C)cc(C(O)CNC(C)(C)C)c1 (configuration not stated)
inactive: locus YAL021C, strain ccr4, stronger effect = lower value 1.02 | locus YAL026C, strain drs2, stronger effect = lower value 1.03 | locus YAL030W, strain snc1, stronger effect = lower value 1.02 | locus YBL061C, strain skt5, stronger effect = lower value 1.02 | locus YBR009C, strain hhf1, stronger effect = lower value 1.04 | locus YBR023C, strain chs3, stronger effect = lower value 1.02 | locus YBR171W, strain sec66, stronger effect = lower value 1.03 | locus YBR231C, strain swc5, stronger effect = lower value 1.03 | locus YBR279W, strain paf1, stronger effect = lower value 1.02 | locus YCL011C, strain gbp2, stronger effect = lower value 1.03 | locus YCL016C, strain dcc1, stronger effect = lower value 1.03 | locus YCL061C, strain MRC1, stronger effect = lower value 1.03 | locus YCL069W, strain vba3, stronger effect = lower value 1.03 | locus YCR088W, strain abp1, stronger effect = lower value 1.03 | locus YDL005C, strain med2, stronger effect = lower value 1.03 | locus YDL040C, strain nat1, stronger effect = lower value 1.04 | locus YDR001C, strain nth1, stronger effect = lower value 1.03 | locus YDR069C, strain doa4, stronger effect = lower value 1.03 | locus YDR137W, strain rgp1, stronger effect = lower value 1.04 | locus YDR159W, strain sac3, stronger effect = lower value 1.05 | locus YDR195W, strain ref2 1.02 | locus YDR297W, strain sur2, stronger effect = lower value 1.02 | locus YDR334W, strain swr1, stronger effect = lower value 1.04 | locus YDR335W, strain msn5, stronger effect = lower value 1.03 | locus YDR392W, strain spt3, stronger effect = lower value 0.947 | locus YEL003W, strain gim4, stronger effect = lower value 1.02 | locus YEL037C, strain rad23, stronger effect = lower value 1.03 | locus YEL061C, strain CIN8 (second series), stronger effect = lower value 1.03 | locus YER015W, strain faa2, stronger effect = lower value 1.03 | locus YER016W, strain bim1, stronger effect = lower value 1.04 | locus YER111C, strain swi4, stronger effect = lower value 1.03 | locus YER155C, strain BEM2 (second series), stronger effect = lower value 1.03 | locus YFR010W, strain ubp6, stronger effect = lower value 1.03 | locus YGL167C, strain pmr1, stronger effect = lower value 1.03 | locus YGL173C, strain kem1, stronger effect = lower value 1.04 | locus YGL227W, strain vid30, stronger effect = lower value 1.04 | locus YGL240W, strain doc1, stronger effect = lower value 1.03 | locus YGL253W, strain hxk2, stronger effect = lower value 1.03 | locus YHR013C, strain ard1, stronger effect = lower value 1.02 | locus YHR027C, strain rpn1, stronger effect = lower value 1.04 | [26] 0.977 | [27] 0.991 | locus YHR142W, strain chs7, stronger effect = lower value 1.02 | locus YJL092W, strain hpr5, stronger effect = lower value 1.02 | locus YJL095W, strain BCK1 (second series), stronger effect = lower value 1.03 | [31] 1.01 | locus YJL115W, strain asf1, stronger effect = lower value 1.03 | locus YJL129C, strain trk1, stronger effect = lower value 1.04 | locus YJL154C, strain vps35, stronger effect = lower value 1.03 | locus YJL164C, strain tpk1, stronger effect = lower value 1.01 | locus YJL166W, strain qcr8, stronger effect = lower value 1.02 | locus YJL187C, strain SWE1, stronger effect = lower value 1.02 | [36] 0.921 | locus YKL160W, strain elf1, stronger effect = lower value 1.01 | locus YKR026C, strain gcn3, stronger effect = lower value 1.03 | locus YKR091W, strain srl3, stronger effect = lower value 1.03 | locus YLL001W, strain dnm1, stronger effect = lower value 1.04 | locus YLL026W, stronger effect = lower value 1.02 | locus YLL041C, strain sdh2, stronger effect = lower value 1.03 | locus YLR027C, strain aat2, stronger effect = lower value 1.03 | [42] 1.01 | locus YLR221C, strain rsa3, stronger effect = lower value 1.02 | locus YLR258W, strain gsy2, stronger effect = lower value 1.03 | locus YLR262C, strain YPT6 (second series), stronger effect = lower value 1.03 | locus YLR320W, strain mms22, stronger effect = lower value 1.04 | locus YLR342W, strain FKS1, stronger effect = lower value 1.03 | locus YLR357W, strain rsc2, stronger effect = lower value 1.02 | locus YLR370C, strain arc18, stronger effect = lower value 1.03 | locus YLR384C, strain iki3, stronger effect = lower value 1.02 | locus YML120C, strain ndi1, stronger effect = lower value 1 | locus YMR058W, strain fet3, stronger effect = lower value 1.03 | locus YMR125W, strain sto1, stronger effect = lower value 1.04 | locus YMR129W, stronger effect = lower value 1.02 | locus YMR205C, strain PFK2, stronger effect = lower value 1.05 | locus YMR231W, strain pep5, stronger effect = lower value 1.03 | locus YNL071W, strain lat1, stronger effect = lower value 1.03 | [52] 0.934 | locus YNL209W, strain ssb2, stronger effect = lower value 1.02 | locus YNL248C, strain rpa49, stronger effect = lower value 1 | locus YNL322C, strain KRE1 (second series), stronger effect = lower value 1.03 | locus YNR049C, strain mso1, stronger effect = lower value 1.03 | locus YOR001W, strain rrp6, stronger effect = lower value 0.999 | locus YOR070C, strain gyp1, stronger effect = lower value 1.02 | locus YOR080W, strain dia2, stronger effect = lower value 1.03 | locus YOR083W, strain WHI5, stronger effect = lower value 1.01 | locus YOR106W, strain vam3, stronger effect = lower value 1.03 | [60] 1.03 | locus YOR265W, strain rbl2, stronger effect = lower value 1.03 | locus YOR270C, strain vph1, stronger effect = lower value 1.06 | locus YOR290C, strain snf2, stronger effect = lower value 0.989 | locus YPL051W, strain arl3, stronger effect = lower value 1.01 | locus YPL078C, strain atp4, stronger effect = lower value 1.02 | locus YPL106C, strain sse1, stronger effect = lower value 1.05 | locus YPL240C, strain hsp82, stronger effect = lower value 1.03 | [66] 0.984
